HP1b chromo inh: HP1-beta chromodomain-methylated histone interaction inhibition | AlphaScreen HP1-beta / biotin-H3K9me3 peptide binding | Potency, µM (highest dose often 114 µM), for inactives: at the top dose activity change, negative = inhibition, actives largely listed as inhibitors | P83916 | 0.56% of 390,000 active; note: nearly all actives have a fitted effect of over 70% in size
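HP1-beta protein (50 nM final) preincubated 30 min at room temperature with biotinylated H3(1-18)K9me3 peptide (50 nM) in PBS pH 7.4, 0.01% Tween-20, then compound added for 30 min. AlphaScreen streptavidin donor/nickel chelate acceptor beads (10 ug/mL final), 30 min dark, luminescence read.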
JMJD2A Tudor inh: JMJD2A Tudor domain (human) inhibition. O75164. AlphaScreen JMJD2A-Tudor / H3K4me3 peptide binding. Potency, µM (series often up to 114 µM), for inactives: at the highest dose activity change, negative = inhibition, actives largely listed as inhibitors. 4.4% of 390,000 active; note: % is set by controls: 0 for no effect and ±100 for the full control effect; nearly all actives have a fitted effect of over 50% in size
Target sequence (O75164 whole entry, looked up, the tested form may be a part): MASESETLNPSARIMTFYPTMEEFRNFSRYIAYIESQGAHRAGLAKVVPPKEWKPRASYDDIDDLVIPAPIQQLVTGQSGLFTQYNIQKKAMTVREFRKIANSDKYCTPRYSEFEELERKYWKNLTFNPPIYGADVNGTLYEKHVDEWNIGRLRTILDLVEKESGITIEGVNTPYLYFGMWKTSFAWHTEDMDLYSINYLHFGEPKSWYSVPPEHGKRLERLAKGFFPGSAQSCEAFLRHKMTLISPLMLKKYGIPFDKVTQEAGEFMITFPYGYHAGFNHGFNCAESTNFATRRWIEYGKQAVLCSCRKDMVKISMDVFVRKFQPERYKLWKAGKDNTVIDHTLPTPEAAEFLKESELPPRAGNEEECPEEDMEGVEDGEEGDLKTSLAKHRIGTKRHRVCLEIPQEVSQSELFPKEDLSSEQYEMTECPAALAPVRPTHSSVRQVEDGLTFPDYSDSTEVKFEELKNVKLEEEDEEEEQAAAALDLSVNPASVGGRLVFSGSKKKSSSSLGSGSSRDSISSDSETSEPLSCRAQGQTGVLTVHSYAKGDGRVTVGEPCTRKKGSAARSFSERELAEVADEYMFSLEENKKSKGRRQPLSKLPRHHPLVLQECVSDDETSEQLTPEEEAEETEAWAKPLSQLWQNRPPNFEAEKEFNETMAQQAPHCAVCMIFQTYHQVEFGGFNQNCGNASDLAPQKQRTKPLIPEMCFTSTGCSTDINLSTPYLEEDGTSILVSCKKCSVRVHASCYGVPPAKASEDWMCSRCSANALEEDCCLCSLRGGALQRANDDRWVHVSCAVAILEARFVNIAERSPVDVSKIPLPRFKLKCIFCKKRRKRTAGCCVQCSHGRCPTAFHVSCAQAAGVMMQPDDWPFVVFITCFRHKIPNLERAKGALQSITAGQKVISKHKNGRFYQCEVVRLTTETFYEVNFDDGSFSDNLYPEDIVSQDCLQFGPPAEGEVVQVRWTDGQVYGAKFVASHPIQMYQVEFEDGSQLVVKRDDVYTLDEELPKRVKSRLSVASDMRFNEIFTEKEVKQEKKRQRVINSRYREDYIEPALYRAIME
G9a block: inhibitors of human histone lysine methyltransferase G9a; Q96KQ7; G9a H3K9 monomethylation, AlphaScreen, 2 h; Potency, µM (highest dose often 102 µM), without a hit: top-dose activity, negative = inhibition, usual class: inhibitors; 8.8% of 350,000 active; AID 504332; note: % is set by controls: 0 for no effect and ±100 for the full control effect; nearly all actives have a fitted effect of over 75% in size
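Methyltransferase reactions run at room temperature for 2 h (20 nM enzyme, 500 nM biotin-H3K9 peptide, 20 uM SAM) after a 15 min compound preincubation; product detected by AlphaScreen beads and anti-H3K9me1 antibody.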
PLK1 PBD inh: inhibitors of human PLK1 polo-box domain binding; Plk1 PBD binding of FITC phosphopeptide, fluorescence polarization; AID 720504; 2.8% of 360,000 active; P53350; Potency, µM, without a hit: max response, negative = inhibition, most hits filed as inhibitors; note: series mostly up to about 57 µM; % is set by controls: 0 for no effect and ±100 for the full control effect; nearly all actives have a fitted effect of over 65% in size
12-LOX inh: blocks human arachidonate 12S-lipoxygenase; P18054; purified 12hLO, xylenol orange hydroperoxide absorbance; Potency, µM (titrated, usually from 108 µM), without a hit: at the top dose activity change, negative = inhibition, usual class: inhibitors; 1.1% of 580,000 active; AID 1671190; note: % is set by controls: 0 for no effect and ±100 for the full control effect
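Hydroperoxide product was detected by ferrous iron/xylenol orange as the 573 to 405 nm absorbance ratio. Arachidonic acid at 40 uM (final) was turned over for 30 min at room temperature by 150 nM human 12hLO, pH 7.0 Hepes buffer, after 15 min compound preincubation.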
BAZ2B block: BAZ2B (human) inhibition | Q9UIF8 | AlphaScreen BAZ2B-H3K14Ac peptide displacement | Potency, µM (series often up to 114 µM), for inactives: at the highest dose activity change, negative = inhibition, most hits filed as inhibitors | 4.4% of 360,000 active | AID 504333; note: % is set by controls: 0 for no effect and ±100 for the full control effect; nearly all actives have a fitted effect of over 60% in size
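Compounds, titrated to a top concentration of 110 uM, were incubated 30 min at room temperature with preformed BAZ2B/acetyl-K14 H3 peptide complex (50 nM each). Proximity signal was measured by AlphaScreen after 20 min with beads.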
* = called active by the depositor; ? = inconclusive; . = no result given; [ ] = dose if it differs, or a comment. Shown are actives, neighbours in structure and some others; about 9% of the full set was active somewhere. Calls come from the whole dose curve; as a rule, active = well fitted curve in the direction sought with a large enough effect; inconclusive = small, poorly fitted or top-dose-only effect, or another doubt; inactive = no such curve, though single readings can be large; an effect the other way counts as inactive or inconclusive. Potency is the fitted concentration of half-maximal effect.

SMILES | HP1b chromo inh | JMJD2A Tudor inh | G9a block | PLK1 PBD inh | 12-LOX inh | BAZ2B block
CC(=O)Nc1ccc(NC(=O)C(C)n2nc(C)c([N+](=O)[O-])c2C)cc1 (configuration not stated) | 34.6% | -8.4% | -28.5% | -1.5% | -17.0% | -20.5%
COc1ccc(CC(=O)NCc2nnc(SCCOc3ccccc3)n2C)cc1 | 21.2% | -16.2% | -3.1%[12.7 µM] | -6.3% | 4.7% | -4.1%
Cc1[nH]n(-c2ccccc2)c(=O)c1/C=N/N(c1ccccc1)c1ccccc1 | ? | 39.8µM* | 15.7%[0.501 µM] | 18.9µM* | -1.9% | ?
O=C(N/N=C/c1cn(Cc2cccc(F)c2)c2ccccc12)c1cc(O)cc(O)c1 | 11.2µM* | 7.08µM* | . | 18.9µM* | ? | 6.31µM*
COc1ccc(C(=O)COC(=O)c2ccc(Cl)nc2)c(OC)c1 | -7.2% | -13.8% | -30.8% | -5.4% | ? | 79.4µM*
O=c1cc(O)n(-c2ccc(Cl)cc2)c(=S)[nH]1 | 41.0% | -16.0% | 10µM* | -20.6% | ? | -1.7%
c1ccc2sc(N3CCOCC3)nc2c1 | 57.7% | -7.0% | 10.6%[59 µM] | -9.5% | 0.0% | 5.2%[57.1 µM]
N#Cc1c(/N=C/c2c(Cl)cccc2Cl)sc2c1CCCC2 | . | . | . | . | 14.5% | .
O=C(NN=C1CCCCCCCCCCC1)c1ccncc1 | 38.2% | 28.2µM* | 11.6%[59 µM] | -5.0% | -5.9% | ?
Cc1sc(NC(=O)CCC(=O)O)c(C(N)=O)c1-c1ccccc1 | ? | ? | 10µM* | 13.4µM* | ? | -1.3%
Cc1cc(-c2[nH]nc3c2C(c2ccsc2)C(C#N)=C(N)O3)c(C)s1 (configuration not stated) | 8.7% | -25.0% | -4.4%[12.7 µM] | -28.5% | ? | 3.4%
COc1cc(/C=C2\CC(C(C)(C)C)C/C(=C\c3cc(OC)c(OC)c(OC)c3)C2=O)cc(OC)c1OC (configuration not stated) | ? | ? | -31.4%[2.33 µM] | 7.8% | 0.0% | ?
CCc1nnc2sc(-c3ccc(OC)c(NC(=O)C(C)(C)C)c3)nn12 | . | . | . | . | -7.3% | .
C=CCN1C(=O)/C(=N/n2cnnc2)c2ccccc21 | 6.7% | -10.4% | 0.5%[12.7 µM] | -23.5% | -2.2% | -33.2%
Cc1cc(=O)n2c(C(=O)Nc3ccc(F)c(Cl)c3)c(C(=O)Nc3cccc(C)c3C)sc2n1 | -11.7% | -22.2% | 11.2µM* | . | ? | -1.3%
C/C(CC(=O)Nc1ccc2c(c1)OCCO2)=N\NC(=O)COc1ccccc1 | 41.3% | -7.4% | -10.4% | -14.1% | -1.1% | -8.4%
O=C(O)CN(CC(=O)O)CC(=O)O | 46.0% | 31.6µM* | . | ? | ? | .
Fc1ccccc1CN1CCOC[C@H](Oc2cccnc2)C1 | . | . | . | . | -21.6%[176 µM] | .
Brc1ccc(CNc2nc3ccccc3n2CCN2CCCCC2)cc1 | 27.2% | -23.8% | 44.7µM* | 2.4% | -11.0% | ?
C=CCNC(=O)C12CCC(C)(C(=O)[C@H]1Br)C2(C)C (some centres not stated) | 18.1% | -7.0% | ? | -7.7% | 324.5% | 0.3%
CCc1c(C)nc2[nH]nc(NC(=O)C(F)(F)F)n2c1=O | -13.9% | 89.1µM* | 15.8µM* | -6.4% | 15.1% | ?
Cn1c(=O)c(N)c2c3c(c(Br)ccc31)C(=O)c1ccccc1-2 | 11.8%[57 µM] | -34.2% | 4.47µM* | 0.597µM* | -15.1% | -33.4%
CCOc1ccccc1C(=O)Nc1nn[nH]n1 | ? | 56.2µM* | 25.1µM* | -16.4% | ? | 50.1µM*
CC(C)N(C(=O)[C@H]1C[C@H](CC(=O)NCCc2ccccn2)C(=O)N2CCc3c([nH]c4cc(-c5ccco5)ccc34)[C@]12C)C(C)C | -36.5% | 56.2µM* | . | -5.2% | -4.5% | .
Oc1oc(-c2ccco2)nc1C=Nc1cccc(Cl)c1 | 8.6% | -16.7% | -9.2% | -11.6% | -18.8% | -20.9%
FC(F)(F)c1cnc(-c2cnc(-c3cccnc3)nc2)c(Cl)c1 | -7.9% | ? | -1.7% | 23.8µM* | -2.9% | -1.1%
c1ccc(OCCOCCN2CCN(C(c3ccccc3)c3ccccc3)CC2)cc1 | ? | 0.891µM* | 10µM* | -15.2% | ? | 50.1µM*
COc1ccc(N(CC(=O)Nc2cccc(C(C)=O)c2)S(=O)(=O)c2ccc(NC(C)=O)cc2)cc1 | 8.4% | -28.9% | . | -4.6% | 13.8% | 0.2%
COc1ccc(N2CCN(C(c3ccc(C)cc3)c3nnnn3C(C)(C)C)CC2)cc1 (configuration not stated) | -19.0% | 50.1µM* | . | . | . | .
